Test results published in PubChem BioAssay (NCI).
About 83,000 compounds went through this panel and 20% of them were active in at least one assay; those are over-represented in the sample as a whole.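 Plates (96-well) were seeded with cells, treated with compound at one concentration, and incubated for 48 hours before percent growth was determined.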 Values without a mark were called inactive. Active and inactive are the calls of the source. Rule for the calls: active = growth percent below 10; inactive = the rest.

test system: HL-60(TB) leukemia; test: NCI-60 one-dose screen, 48 h (100 = growth as untreated, 0 = no growth, -100 = all killed); settings: 10 µM unless noted

Compound | growth
Nc1nn2c(-c3cc4cc(Br)ccc4oc3=O)ccnc2c1N=Nc1ccc(Br)cc1 | 98.5%
COc1ccc(C(=O)/C=C/c2cc(C(F)(F)F)cc(C(F)(F)F)c2)cc1S(N)(=O)=O | 2.43% (active)
COc1ccc(-c2ccc(/C=N/NC(=O)c3[nH]c4ccc(Br)cc4c3-c3ccccc3)s2)cc1 | 95.6%
Cc1nc2sccn2c1-c1nnc(SCc2ccccc2)o1 | 89.9%
N#Cc1c(NC(=O)c2ccc(C(O)(C(F)(F)F)C(F)(F)F)cc2)sc2c1CCC(=O)C2 | -23.4% (active)
O=C(O)c1cccc(-c2ccc(/C=N/NC(=O)c3[nH]c4ccc(Br)cc4c3-c3ccccc3)s2)c1 | 42.4%
COc1ccc2[nH]cc(-c3cc(N)n4nc(-c5cn(C)c6ccccc56)cc4n3)c2c1 | -40.7% (active)
COc1ccc(NC(=O)NN2C(=O)c3ccccc3N(C)C2c2ccc(OC)cc2)cc1 (stereo not given) | 101%
C=C1CC[C@@H]2[C@]3(C)COC(c4cn[nH]c4-c4cccc(Br)c4)O[C@@H]3CC[C@@]2(C)[C@@H]1C/C=C1/C(=O)OCC1O (stereo not given in full) | -16.3% (active)
Cn1cc(-c2nc(N)nnc2-c2c[nH]c3ccc(Br)cc23)c2cccnc21 | 5.1% (active)
O=C(CSc1nc2sc3c(c2c(=O)n1-c1ccc(Cl)cc1)CCCC3)N/N=C/C=C/c1ccccc1 | 64.5%
Cn1cc(/C=N/Nc2ccnc3cc(Cl)ccc23)c2ccccc21 | -60.3% (active)
COC(=O)C[C@](O)(CCCC(C)(C)O)C(=O)O[C@H]1C(OC)=C[C@@]23CCC(=O)N2CCc2cc4c(cc2[C@@H]13)OCO4 | 97.4%
CC(=O)c1ccc(Nc2nc(SCCC(C)C)nc(-c3ccc(F)cc3)c2C#N)cc1 | 91.8%
COc1c(F)ccc(C(=O)Nc2ccc3nc(NC(=O)C4CCCN(S(=O)(=O)C5CC5)C4)sc3c2)c1F (stereo not given) | 32.4%
COc1ccc(N(C)c2cc(C#N)nc3ccccc23)cc1/C=C/C(=O)NO | -28.7% (active)
Fc1ccccc1CNc1nc(SCCN2CCOCC2)nc2c1cnn2CC(Cl)c1ccc(Br)cc1 (stereo not given) | -22.8% (active)
O=C(O)CC1S/C(=N/N=C/c2nc3ccccc3s2)NC1=O (stereo not given) | 98.4%

Compound | growth
CC1=C(C(=O)Nc2ccccc2)C(c2cccc3ccccc23)n2c(nc3ccccc32)N1 (stereo not given) | 95%
Cc1ccccc1[C@H]1C(C(=O)c2ccc(Cl)cc2)C2(N[C@@H]1c1ccccc1)C(=O)Nc1ccccc12 (stereo not given in full) | -18.1% (active)
Nc1cccnc1/C=N/NC(=S)NCCNC(=O)c1ccc(-n2nc(-c3ccccc3O)nc2-c2ccccc2O)cc1 | -8.62% (active)
CC(C)CSc1nc(NCCc2c[nH]c3ccccc23)c(C#N)c(-c2ccc(F)cc2)n1 | 49.7%
Cc1ccn2c(C(=O)c3ccc(Br)cc3)cc(-c3cc(-c4ccc(N(C)C)cc4)c(C#N)c(N)n3)c2c1 | 89.5%
N#CC1=C(c2ccco2)Nc2c(c(-c3ccccc3)nn2-c2ccccc2)C12C(=O)Nc1ccc(Br)cc12 (stereo not given) | 51.1%
CN(C)CCCc1ccc(Nc2cnn(C)c(=O)c2Cl)cc1 | 81%
Nc1nc(C(F)(F)F)cs1 | 102%
CC1=C(C(=O)c2ccccc2)C(c2cccc(Cl)c2Cl)n2c(nc3ccccc32)N1 (stereo not given) | 36.1%
COc1ccc2c(c1)N=C(C(=O)O)/C2=C/c1sc(Nc2ccc(O)cc2)nc1O | 85.8%
COc1ccc(/C=C/C(=O)c2ccc(N3CCN(C)CC3)cc2)c(C(F)(F)F)c1 | -24.7% (active)
CCCCSc1nc(NCCc2c[nH]c3ccccc23)c(C#N)c(-c2ccc(OC)cc2)n1 | 42.5%
COc1ccc(-c2nc(-c3ccccc3)c(-c3ccccc3)n2-c2ccc(S(=O)(=O)Nc3ncccn3)cc2)cc1OC | 89%
CC1=C(c2cc(-c3ccc(Cl)cc3)c(C#N)c(N)n2)C(c2ccccc2)NC(=S)N1 (stereo not given) | 5.3% (active)
O=C(NCCCCCCCCCC[P+](c1ccccc1)(c1ccccc1)c1ccccc1)c1ccc(-n2nc(-c3ccccc3O)nc2-c2ccccc2O)cc1 | -29.8% (active)
Cc1cc(=O)oc2cc(OCCCCOc3ccc(/C=C/C(=O)Nc4ccccc4[N+](=O)[O-])cc3)ccc12 | 101%
Cc1nn(-c2ccccc2)c2nc(C)n(C(=O)N/N=C/c3cccc([N+](=O)[O-])c3)c(=O)c12 | 74%
